{
  "source": "the supplement of paper PMC12494721",
  "note": "Where a name gives a salt, the structure may show the parent alone. Values without a mark were called inactive.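 How the source made its calls: for the amine columns active = adjusted P below 0.05 in both replicates with a change the same way and a mean fold change under 0.8 or over 1.25; inactive = the rest.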",
  "data": [
    {"system": "Ruminococcus gnavus DSM 108212", "assay": "fold change of Tryptamine concentration vs plate DMSO controls (fold change (ratio)); higher = more amine produced, active = hit call of the paper (significant change in both replicates, either direction)", "conditions": "incubation time: 27 h, anaerobic, 37 °C", "method_in_brief": "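Anaerobic mGAM cultures of four gut bacterial strains were grown at 37 °C for 27 h in 80 µL wells, starting at OD 0.1 before 1:1 dilution. Compounds were at 20 µM final (sweeteners 50 µM). Whole cultures were extracted with cold acetonitrile/methanol containing 0.1% formic acid and centrifuged. Amines were quantified by LC–triple-quadrupole MS (dynamic MRM) against external calibration curves and drift-corrected within batch. Each value is the fold change versus plate DMSO controls, averaged over 2 biological replicates.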", "values": [
      {"smiles": "CN1CCC(=C2c3ccccc3CCc3cccnc32)CC1", "note": "[Azatadine maleate] (20 µM)", "fold change of Tryptamine concentration": 1.01},
      {"smiles": "CC(=O)OC[C@H]1O[C@@H]([S-])[C@H](OC(C)=O)[C@@H](OC(C)=O)[C@@H]1OC(C)=O.CCP(CC)CC.[Au+]", "note": "[Auranofin] (20 µM)", "fold change of Tryptamine concentration": "0.05 (active)"},
      {"smiles": "C=CCOC(Cn1ccnc1)c1ccc(Cl)cc1Cl", "note": "(centres undefined) (20 µM)", "fold change of Tryptamine concentration": 1},
      {"smiles": "CC[C@H](C)C(=O)O[C@H]1CCC=C2C=C[C@H](C)[C@H](CC[C@@H]3C[C@@H](O)CC(=O)O3)[C@H]21", "note": "[Mevastatin] (20 µM)", "fold change of Tryptamine concentration": 1.02},
      {"smiles": "NS(=O)(=O)c1cc2c(cc1Cl)NC(Cc1ccccc1)NS2(=O)=O", "note": "(centres undefined) [Benzylhydrochlorothiazide] (20 µM)", "fold change of Tryptamine concentration": 1.06},
      {"smiles": "O=c1[nH]c(=O)n(C2CCCO2)cc1F", "note": "(centres undefined) [Tegafur] (20 µM)", "fold change of Tryptamine concentration": 1.06},
      {"smiles": "Cc1nn(C)c(Oc2ccccc2)c1/C=N/OCc1ccc(C(=O)OC(C)(C)C)cc1", "note": "(20 µM)", "fold change of Tryptamine concentration": 1.04},
      {"smiles": "CS(=O)(=O)OCCCCOS(C)(=O)=O", "note": "[Busulfan] (20 µM)", "fold change of Tryptamine concentration": 1.11},
      {"smiles": "CCSc1ccc2c(c1)N(CCCN1CCN(C)CC1)c1ccccc1S2", "note": "[Thiethylperazine maleate] (20 µM)", "fold change of Tryptamine concentration": 0.851},
      {"smiles": "Cc1ncc([N+](=O)[O-])n1C", "note": "[Dimetridazole] (20 µM)", "fold change of Tryptamine concentration": "0.218 (active)"},
      {"smiles": "CC[C@@H]1C(=O)OC[C@@H]1Cc1cncn1C", "note": "[Pilocarpine nitrate] (20 µM)", "fold change of Tryptamine concentration": 1.01},
      {"smiles": "Clc1ccc(C(Cn2ccnc2)OCc2ccsc2Cl)c(Cl)c1", "note": "(centres undefined) [Tioconazole] (20 µM)", "fold change of Tryptamine concentration": "0.26 (active)"},
      {"smiles": "c1coc(CNc2ncnc3[nH]cnc23)c1", "note": "[Kinetin] (20 µM)", "fold change of Tryptamine concentration": 1.01},
      {"smiles": "CC1(C)O[C@@H]2C[C@H]3[C@@H]4CCC5=CC(=O)CC[C@]5(C)[C@@]4(F)[C@@H](O)C[C@]3(C)[C@]2(C(=O)CCl)O1", "note": "[Halcinonide] (20 µM)", "fold change of Tryptamine concentration": 0.963},
      {"smiles": "CC(=O)N[C@@H](CC(C)C)C(=O)O", "note": "[N-Acetyl-L-leucine] (20 µM)", "fold change of Tryptamine concentration": 1.03},
      {"smiles": "COc1cccc(CCc2ccccc2OCC(CN(C)C)OC(=O)CCC(=O)O)c1", "note": "(centres undefined) [Sarpogrelate hydrochloride] (20 µM)", "fold change of Tryptamine concentration": 0.97},
      {"smiles": "CN1CCC(=C2c3ccccc3CCc3sccc32)CC1", "note": "[Pizotifen malate] (20 µM)", "fold change of Tryptamine concentration": 0.924},
      {"smiles": "Oc1ccc2ccccc2c1N=Nc1ccccc1", "note": "[Sudan I (1-phenylazo-2-hydroxynaphthalene)] (20 µM)", "fold change of Tryptamine concentration": 1.04},
      {"smiles": "CC(C)(C)c1ccc(C(=O)CCCN2CCC(OC(c3ccccc3)c3ccccc3)CC2)cc1", "note": "[Ebastine] (20 µM)", "fold change of Tryptamine concentration": 0.856},
      {"smiles": "O=c1oc2cc(O)ccc2s1", "note": "[Tioxolone] (20 µM)", "fold change of Tryptamine concentration": 0.987},
      {"smiles": "CCCOc1ccc(C(=O)OCCN(CC)CC)cc1N", "note": "[Proparacaine hydrochloride] (20 µM)", "fold change of Tryptamine concentration": 1.08},
      {"smiles": "CC(C)NC[C@H](O)COc1cccc2ccccc12", "note": "[(S)-(-)-Propranolol hydrochloride] (20 µM)", "fold change of Tryptamine concentration": 1},
      {"smiles": "COc1cc(C(=O)NCc2ccc(OCCN(C)C)cc2)cc(OC)c1OC", "note": "[Trimethobenzamide hydrochloride] (20 µM)", "fold change of Tryptamine concentration": 1.04},
      {"smiles": "N[C@@H](Cc1cc(I)c(Oc2cc(I)c(O)c(I)c2)c(I)c1)C(=O)O", "note": "[(L) Thyroxine] (20 µM)", "fold change of Tryptamine concentration": 0.99},
      {"smiles": "O=C(NCC(O)CO)c1c(I)c(C(=O)NCC(O)CO)c(I)c(N(CCO)C(=O)CO)c1I", "note": "(centres undefined) [Ioversol] (20 µM)", "fold change of Tryptamine concentration": 1.11},
      {"smiles": "CCCCC[C@H](O)/C=C/[C@H]1[C@H](O)CC(=O)[C@@H]1CCCCCCC(=O)O", "note": "[Alprostadil] (20 µM)", "fold change of Tryptamine concentration": 0.987},
      {"smiles": "CC(C)(CO)[C@@H](O)C(=O)NCCCC(=O)O", "note": "[Hopantenate calcium] (20 µM)", "fold change of Tryptamine concentration": 1.04},
      {"smiles": "Cc1nnc(NS(=O)(=O)c2ccc(N)cc2)s1", "note": "[Sulfamethizole] (20 µM)", "fold change of Tryptamine concentration": 0.884},
      {"smiles": "OC[C@H](O)C(O)[C@@H](O)CO", "note": "[L-Arabinitol] (50 µM)", "fold change of Tryptamine concentration": 0.939},
      {"smiles": "CN/C(=N\\CCSCc1nc[nH]c1C)NC#N", "note": "[Cimetidine] (20 µM)", "fold change of Tryptamine concentration": 0.997},
      {"smiles": "CCN(CC)C(=O)/C(C#N)=C/c1cc(O)c(O)c([N+](=O)[O-])c1", "note": "[Entacapone] (20 µM)", "fold change of Tryptamine concentration": 0.929},
      {"smiles": "OC(CNCC(O)C1CCc2cc(F)ccc2O1)C1CCc2cc(F)ccc2O1", "note": "(centres undefined) [Nebivolol hydrochloride] (20 µM)", "fold change of Tryptamine concentration": 0.882},
      {"smiles": "CCN(CC)CC(=O)Nc1c(C)cccc1C", "note": "[Lidocaine hydrochloride] (20 µM)", "fold change of Tryptamine concentration": 1.01},
      {"smiles": "C[C@H](NCc1ccc(OCc2cccc(F)c2)cc1)C(N)=O", "note": "[Safinamide] (20 µM)", "fold change of Tryptamine concentration": 0.99},
      {"smiles": "CN(C)CCc1c[nH]c2ccc(Cn3cncn3)cc12", "note": "[Rizatriptan benzoate] (20 µM)", "fold change of Tryptamine concentration": 1.01},
      {"smiles": "C[C@H]1C[C@@H]2[C@H]([C@@H](O)C[C@@]3(C)[C@H]2CC[C@]3(O)C(=O)CO)[C@@]2(C)C=CC(=O)C=C12", "note": "[Methylprednisolone, 6-alpha] (20 µM)", "fold change of Tryptamine concentration": 1.01},
      {"smiles": "CC1COc2ccccc2N1C(=O)C(Cl)Cl", "note": "(centres undefined) (20 µM)", "fold change of Tryptamine concentration": 1.06},
      {"smiles": "C=C1c2cccc(O)c2C(O)=C2C(=O)[C@]3(O)C(O)=C(C(N)=O)C(=O)[C@@H](N(C)C)[C@@H]3[C@@H](O)[C@H]12", "note": "[Methacycline hydrochloride] (20 µM)", "fold change of Tryptamine concentration": "0.461 (active)"},
      {"smiles": "CCN1CCCC(OC(=O)C(c2ccccc2)c2ccccc2)C1", "note": "(centres undefined) [Piperidolate hydrochloride] (20 µM)", "fold change of Tryptamine concentration": 1.01}
    ]}
  ]
}
